Experimental data taken from PubChem BioAssay (NCI).
About 83,000 compounds went through this panel and 20% of them were active in at least one assay; those are over-represented in the sample as a whole.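 Compound tested at a single concentration for 48 hours in 96-well plates; a percent growth value below 10 was scored as active.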 A number with no mark means an inactive call. Activity calls are given as the source filed them.

system: RXF 393 renal; experiment: NCI-60 one-dose screen, 48 h (100 = growth as untreated, 0 = no growth, -100 = all killed); details: 10 µM unless noted

SMILES	growth
CCCC[C@H](NC(=O)[C@H]1CCCN1C)C(=O)N(C)[C@H](C[C@@H](OC(C)=O)c1nc(C(=O)N[C@@H](Cc2ccccc2)C[C@H](C)C(=O)OCC)cs1)C(C)C	25.3%
COc1ccc2c(c1)c(-c1nc(-c3c[nH]c4ncccc34)cs1)cn2CCCCN1CCCCC1	-85.8% (active)
COC(=O)[C@H](Cc1ccccc1)NC(=O)c1csc([C@@H](C[C@H](C(C)C)N(C)C(=O)[C@@H](NC(=O)[C@H]2CCCN2C)C2CC2)OC(C)=O)n1	23.3%
C[C@]12CC[C@H]3[C@@H](CC[C@]4(O)C[C@@H](O[C@@H]5O[C@H](CO)[C@@H](O[C@@H]6OC[C@@H](O)[C@H](O)[C@H]6O)[C@H](O)[C@H]5O)CC[C@]34C=O)[C@@]1(O)CC[C@@H]2C1=CC(=O)OC1	-19.4% (active)
c1cc2c(c3c1CCNC3)OCO2	104%
Fc1ccc2c(c1)c(-c1nc(-c3c[nH]c4ncccc34)cs1)cn2CCCCN1CCCCC1	-73.1% (active)
O=C(Nc1ccncc1F)c1cn(CC2CC2)c2ccccc12	103%
COP(=S)(N1CC1)N1CC1	114%
CCc1ccccc1[C@@H]1C[C@]2(C)CCO[C@@H]2OO1	112%
CC(=O)O[C@H](C[C@H](C(C)C)N(C)C(=O)[C@@H](NC(=O)[C@H]1CCCCN1C)C(C)(C)C)c1nc(C(=O)N[C@@H](Cc2ccccc2)C[C@H](C)C(=O)O)cs1	39.5%
COc1ccc(C(=O)c2cc(OC)c(OC)c(OC)c2)cc1OC(C)=O	49.3%
COc1ccc(N(CC(=O)NCCC[Te]c2ccccc2)C(=O)CNC(=O)OC(C)(C)C)cc1	114%
COC(=O)[C@@H](C)C[C@H](Cc1ccccc1)NC(=O)c1csc([C@@H](C[C@H](C(C)C)N(C)C(=O)[C@@H](NC(=O)[C@H]2CCCCN2C)C(C)C)OC(C)=O)n1	75.3%
CC[C@H](C)[C@@H]1OC(=O)C(C)(C)[C@H](O)[C@H](Cc2ccccc2)OC(=O)[C@H](C(C)C)OC(=O)[C@@H](NC(=O)c2cccc(NC=O)c2O)[C@@H](C)OC1=O	87.1%
NC(=O)CNc1ccc([As]=[As]c2ccc(NCC(N)=O)cc2)cc1 (stereo unspecified)	32.1%
Fc1ccc2c(c1)c(-c1nc(-c3c[nH]c4ncccc34)cs1)cn2CCN1CCOCC1	61.6%
O=C([O][Hg][CH2]C1COCC([CH2][Hg][O]C(=O)c2ccccc2)O1)c1ccccc1 (stereo unspecified)	87.5%
O=[N+]([O-])CC(c1ccccc1Cl)c1c(-c2ccccc2)[nH]c2ccccc12 (stereo unspecified)	27.8%

SMILES	growth
CCn1c2ccccc2c2cc(C(=O)c3cccc4c3CCCN4)ccc21	104%
COc1ccc(/C(C)=C(\c2ccc(OCCN3CCOCC3)cc2)c2ccc(OC(=O)Cc3ccccc3)cc2)cc1	111%
Cc1cc(N(CCCl)CCCl)ccc1C=Nc1ccc(-c2csc(Cc3ccccc3)n2)cc1	83.8%
Cc1ccc2c(C(C[N+](=O)[O-])c3cccs3)c(-c3ccccc3)[nH]c2c1 (stereo unspecified)	13.8%
O=C(CC1(O)C(=O)N(Cc2ccccc2)c2ccc(Cl)cc21)c1ccc(C(=O)NCC2CCC3(CC2)OOC2(CCCCC2)OO3)cc1 (stereo unspecified)	-80.5% (active)
CCOC(=O)CCC(NC(=O)C(Cc1ccc(N(CCCl)CCCl)cc1)NC=O)C(=O)OCC (stereo unspecified)	-75.9% (active)
COC(=O)[C@@H](C)C[C@H](Cc1ccccc1)NC(=O)c1csc([C@@H](C[C@H](C(C)C)N(C)C(=O)[C@@H](NC(=O)C23CC(NC(C)=O)(C2)C3)C2CC2)OC(C)=O)n1	36.9%
COC(=O)[C@]12CCC(C)(C)C[C@H]1[C@H]1C(=O)C[C@@H]3[C@@]4(C)C[C@@]5(CC(C)(C)[C@@H]4CC[C@@]3(C)[C@]1(C)CC2)OO[C@@](C)(C(F)(F)F)O5	95.3%
CNC(=O)Oc1ccc(N(C)C)cc1C(C)C	73.8%
COc1ccc(/C=C\c2cc(OC)c(OC)c(OC)c2)cc1OCC(=O)Nc1nc2ccc(C(F)(F)F)cc2s1	-4.84% (active)
O=C(CC1(O)C(=O)N(Cc2ccccc2)c2ccc(F)cc21)c1ccc(C(=O)NCC2CCC3(CC2)OOC2(CCCCC2)OO3)cc1 (stereo unspecified)	-80.4% (active)
c1cnc2[nH]cc(-c3csc(-c4cn(CCCCN5CCCCC5)c5ccccc45)n3)c2c1	87.3%
COc1ccc(NC([Se])=NC23CC4CC(CC(C4)C2)C3)cc1	-41% (active)
Clc1cccc(Cl)c1Cl	122%
C[C@]12CCc3sc(-c4ccccc4O)nc3C1=CC[C@@H]1[C@@H]2CC[C@]2(C)C(=O)CC[C@@H]12	107%
O=C(CC1(O)C(=O)Nc2ccccc21)c1ccc(C(=O)NCC2CCC3(CC2)OOC2(CCCCC2)OO3)cc1 (stereo unspecified)	98.1%
CCCOC(=O)N[C@H]1CCc2c(Br)c(OC)c(OC)c(OC)c2-c2ccc(SC)c(=O)cc21	13.8%
Cc1cc(C)c(CBr)c(C)c1	100%
